Results on 40 compounds are retold here after PubChem BioAssay (EPA / NIEHS).

Records with an inconclusive call do not appear. Calls of active or inactive are those of the source. The calls were made as follows: active = hit-call score of the fitted dose curve at least 0.9, where 1 is the maximum; inconclusive = response in the unintended direction; inactive = score below 0.9.

The test is described as follows: Tanguay_ZF_120hpf_SWIM_legacy: (Legacy) Oregon State University Tanguay Lab 120 Hour Post-fertilization zebrafish Assay for Swim Bladder Malformation (AID 2283654).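 Also: swim bladder malformation in each larva scored yes or no under brightfield.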 The method, then:
Tanguay_ZF_120hpf_legacy is a whole embryo, multiplexed endpoint assay using zebrafish larvae exposed for 120 hours post fertilization on a 96-well plate.Tanguay_ZF_120hpf_SWIM_legacy is one of one assay component(s) measured or calculated from the Tanguay_ZF_120hpf_legacy assay. It is designed to make measurements of zebrafish development as detected with brightfield microscopy of developing zebrafish embryos.Data from the assay component Tanguay_ZF_120hpf_SWIM_legacy was analyzed into 1 assay endpoints. This assay endpoint, Tanguay_ZF_120hpf_SWIM_legacy, was analyzed in the positive analysis fitting direction relative to DMSO as the negative control and baseline of activity. Using a type of morphology reporter, gain-of-signal activity can be used to understand changes in developmentals as they relate to the whole embryo. To generalize the intended target to other relatable targets, this assay endpoint is annotated to the zebrafish development intended target family, where the subfamily is swim bladder morphogenesis.
Zebrafish husbandry: Tropical 5D wild-type adult zebrafish were housed in at an approximate density of 1000 per 100 gallon tank at the Sinnhuber Aquatic Research Laboratory, Oregon State University, Corvallis, OR. Each tank was kept at standard laboratory conditions of 28C on a 14-h light/10-h dark photoperiod in fish water consisting of reverse osmosis water supplemented with a commercially available salt (Instant Ocean). Spawning funnels were placed into the tanks the night prior, and embryos were collected and staged. To increase bioavailability, the chorion was enzymatically removed using pronase (63.6mg/ml, >/= 3.5U/mg, Sigma-Aldrich: P5147) at 4 hours post fertilization (hpf) using a custom automated dechorionator.Chemical exposures: Six hpf dechorionated embryos were placed 1 embryo per well in a 96-well plate prefilled with 90 ul of EM using automated embryo placement systems (AEPS). Ten microliters of each row of dilution plate 2 was added to 2 exposure plates. The final DMSO concentration used was 0.64% (vol/vol). Thirty-two embryos were also exposed to 5uM trimethyltin chloride (positive control). Plates were sealed to prevent evaporation and foil covered to reduce light exposure and kept in a 28C incubator. Embryos were statically exposed until 120 hpf. At 24 hpf, embryos were assessed for photomotor response using a custom photomotor response analysis tool (PRAT) and for developmental toxicity endpoints (MO24: mortality at 24 hpf, DP: developmental progression, SM: spontaneous movement, and NC: notochord distortion). At 120 hpf, locomotor activity was measured using Viewpoint Zebralab and assessed for 18 endpoints. Zebrafish acquisition and analysis program (ZAAP), a custom program designed to inventory, acquire, and manage zebrafish data, was used to collect developmental endpoints as either present or absent (i.e., binary responses were recorded). If mortality occurred for an embryo (at either 24 or 120 hpf), the non-mortality endpoints were not measured.
Regarding `O=C(O)c1cc(N=Nc2ccc(S(=O)(=O)Nc3ccccn3)cc2)ccc1O`, the compound was called inactive. Turning to `CN(C)c1ccc(N=NS(=O)(=O)O)cc1`, the compound was called inactive.

On to `CNCc1ccc(NC(=O)c2c[nH]c3c2C(=O)CCC3)cc1`, for which the call was inactive. For `CCCCCCCCO` the value was “inactive”; for `CCOCCOCCOCCO`, “inactive”.

Consider `CCCC(=O)OCC`, for which the call was inactive. For the compound `Cc1ccc(S(=O)(=O)O)cc1C`, the outcome was inactive. `CCCN(C1CCN(C(=O)C2CCNCC2)CC1)[C@@H]1CCc2ccc(OC)cc2C1`: the compound was called inactive. With `CC[C@H]1CC[C@H](NCc2cc3c(cc2OC)[C@H]2C[C@H]2C(=O)N3C)[C@H](c2ccccc2)N1`, the compound was classed as inactive. For `CCCCC(CC)COC(=O)c1ccc(C(=O)OCC(CC)CCCC)cc1` (stereo not given) the value was “inactive”; for `CN(C)c1ccc(Cc2ccc(N(C)C)cc2)cc1`, “inactive”. On to `C=CCCCCCCCCC(=O)O`, for which the call was inactive. For `Cc1ccc(N)cc1O` the value was “inactive”; for `COc1cccc(-c2ccc(/C=C\CN3CCCCCC3)cc2Cl)c1`, “inactive”; for `CCC(C)(C)C(=O)O[C@H]1C[C@@H](C)C=C2C=C[C@H](C)[C@H](CC[C@@H]3C[C@@H](O)CC(=O)O3)[C@H]21`, “inactive”. As for `CC(C)=CCC/C(C)=C/CO`, the outcome was inactive. The same measure for `COC(=O)CC(=O)OC`: “inactive”; for `O=C(O)c1cccc(Oc2ccccc2)c1`: “inactive”; for `NC(=O)NO`: “inactive”. Turning to `CNS(=O)(=O)c1cc(C(=O)N2CCC(CCN3C4CCC3CC(n3c(C)nc5ccccc53)C4)(c3cccc(F)c3)CC2)c(Cl)cc1F` (stereo not given), the compound was called inactive.

With `CC(O)CN(CCN(CC(C)O)CC(C)O)CC(C)O` (stereo not given), the compound was called inactive. For `CCCCCCCCCCCCc1ccccc1` the value was “inactive”; for `CC1=CC(=O)CC(C)(C)C1`, “inactive”; for `CCCCCCc1ccc(O)cc1O`, “inactive”. For `O=C(O)CCN(C1(C(=O)NO)CCCC1)S(=O)(=O)c1ccc(Oc2ccc(F)cc2)cc1` the value was “inactive”. Take `CCCCC(CC)COC(=O)CCCCCCCCC(=O)OCC(CC)CCCC` (stereo not given): the call was inactive. The same measure for `Clc1nc(Cl)c(Cl)c(Cl)c1Cl`: “inactive”; for `CC[C@H](C)C(=O)O[C@H]1C[C@@H](C)C=C2C=C[C@H](C)[C@H](CC[C@@H]3C[C@@H](O)CC(=O)O3)[C@H]21`: “inactive”; for `Cn1c(=O)cc(Oc2ccc(F)cc2F)c2cnc(NCC(C)(C)O)nc21`: “inactive”. The same measure for `CCc1cc(SCc2sc(-c3ccc(C(F)(F)F)cc3)nc2CN2CCN(c3ccc(OC)cc3)CC2)ccc1OCC(=O)O`: “inactive”; for `CC(C)=CCCC(C)CCO` (stereo not given): “inactive”; for `Nc1nc2ncc(CNc3ccc(C(=O)N[C@@H](CCC(=O)O)C(=O)O)cc3)nc2c(=O)[nH]1`: “inactive”. For `COc1ccc(/C=C/S(=O)(=O)NC(=O)c2ccc(C)cc2Cl)cc1` the value was “inactive”; for `Cn1c(=O)c2c(ncn2C)n(C)c1=O`, “inactive”; for `C=CC(=C)CCC=C(C)C`, “inactive”. In the case of `O=C1OC(=O)C2C3C=CC(C3)C12` (stereo not given), the call was inactive. Consider `CCNc1ccccc1`, for which the outcome was inactive.

As for `CCOCCO`, the outcome was inactive. For the compound `CCCCCCCCCCCCCCCO`, the compound was classed as inactive. With `C[C@](N)(Cc1ccc(O)c(O)c1)C(=O)O`, the result was inactive.
